According to publication PMC5540273 (PLoS ONE, 2017):

Columns and labels:
Conditions in all cases: concentration: 1 μM, replicates: in singlicate; n = 1
EIF2AK1 = test system: EIF2AK1
EPHA1 = test system: EPHA1
EPHA2 = test system: EPHA2
EPHA3 = test system: EPHA3
EPHA4 = test system: EPHA4
EPHA5 = test system: EPHA5
EPHA6 = test system: EPHA6
EPHA7 = test system: EPHA7
EPHA8 = test system: EPHA8
EPHB1 = test system: EPHB1
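Note: KINOMEscan kinase panel screen.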

SMILES: CSc1nn2c(=O)cc(N3CCOCC3)nc2n1Cc1cccc(Cl)c1Cl [GSK2347225]
- %Inh (EIF2AK1): 2%
- %Inh (EPHA1): 1%
- %Inh (EPHA2): 11%
- %Inh (EPHA3): 15%
- %Inh (EPHA4): 8%
- %Inh (EPHA5): 1%
- %Inh (EPHA6): 3%
- %Inh (EPHA7): 12%
- %Inh (EPHA8): 15%
- %Inh (EPHB1): 29%

SMILES: Cl.O=S(=O)(c1cccc(F)c1)c1ccc(Nc2ncnc3cc(Br)sc23)cc1Cl [GSK306886]
- %Inh (EIF2AK1): 0%
- %Inh (EPHA1): 9%
- %Inh (EPHA2): 9%
- %Inh (EPHA3): 14%
- %Inh (EPHA4): 19%
- %Inh (EPHA5): 0%
- %Inh (EPHA6): 16%
- %Inh (EPHA7): 2%
- %Inh (EPHA8): 2%
- %Inh (EPHB1): 10%

SMILES: COC(=O)c1c(-c2ccccc2)c2cc(Cl)ccc2c(=O)n1Cc1ccc(S(C)(=O)=O)cc1
- %Inh (EIF2AK1): 10%
- %Inh (EPHA1): 0%
- %Inh (EPHA2): 8%
- %Inh (EPHA3): 6%
- %Inh (EPHA4): 20%
- %Inh (EPHA5): 4%
- %Inh (EPHA6): 34%
- %Inh (EPHA7): 1%
- %Inh (EPHA8): 7%
- %Inh (EPHB1): 6%

SMILES: CNc1nccc(-c2c(-c3ccc(F)cc3)ncn2CCCN2CCOCC2)n1 [SB-222516]
- %Inh (EIF2AK1): 12%
- %Inh (EPHA1): 14%
- %Inh (EPHA2): 0%
- %Inh (EPHA3): 0%
- %Inh (EPHA4): 0%
- %Inh (EPHA5): 0%
- %Inh (EPHA6): 0%
- %Inh (EPHA7): 21%
- %Inh (EPHA8): 25%
- %Inh (EPHB1): 17%

SMILES: Nc1nc(-c2ccc3c(N)n[nH]c3c2)cc(N2CCC[C@@H](C(=O)Nc3ccccc3)C2)n1.O=C(O)C(F)(F)F.O=C(O)C(F)(F)F [GSK2288359]
- %Inh (EIF2AK1): 1%
- %Inh (EPHA1): 17%
- %Inh (EPHA2): 0%
- %Inh (EPHA3): 0%
- %Inh (EPHA4): 4%
- %Inh (EPHA5): 0%
- %Inh (EPHA6): 0%
- %Inh (EPHA7): 3%
- %Inh (EPHA8): 3%
- %Inh (EPHB1): 21%

SMILES: CC(C)N1CCC(n2cnc(-c3ccc(F)cc3)c2-c2ccnc(N)n2)CC1 [SB-223132]
- %Inh (EIF2AK1): 0%
- %Inh (EPHA1): 28%
- %Inh (EPHA2): 46%
- %Inh (EPHA3): 0%
- %Inh (EPHA4): 0%
- %Inh (EPHA5): 0%
- %Inh (EPHA6): 0%
- %Inh (EPHA7): 0%
- %Inh (EPHA8): 17%
- %Inh (EPHB1): 0%

SMILES: O=C(CCO)NCCn1ccc2ncnc(Nc3ccc(Oc4cccc(C(F)(F)F)c4)c(Cl)c3)c21
- %Inh (EIF2AK1): 0%
- %Inh (EPHA1): 0%
- %Inh (EPHA2): 0%
- %Inh (EPHA3): 0%
- %Inh (EPHA4): 0%
- %Inh (EPHA5): 0%
- %Inh (EPHA6): 0%
- %Inh (EPHA7): 0%
- %Inh (EPHA8): 0%
- %Inh (EPHB1): 0%

SMILES: N#Cc1ccc(Oc2ccc(Nc3ncnc4cc[nH]c34)cc2Cl)cc1
- %Inh (EIF2AK1): 5%
- %Inh (EPHA1): 1%
- %Inh (EPHA2): 0%
- %Inh (EPHA3): 0%
- %Inh (EPHA4): 23%
- %Inh (EPHA5): 0%
- %Inh (EPHA6): 23%
- %Inh (EPHA7): 2%
- %Inh (EPHA8): 1%
- %Inh (EPHB1): 5%

SMILES: COc1ccc(Nc2nccc(N3CCC(NC(=O)Nc4ccc5c(c4)OCO5)C3)n2)cc1 (centres unmarked) [GSK1379745]
- %Inh (EIF2AK1): 0%
- %Inh (EPHA1): 8%
- %Inh (EPHA2): 0%
- %Inh (EPHA3): 0%
- %Inh (EPHA4): 11%
- %Inh (EPHA5): 0%
- %Inh (EPHA6): 19%
- %Inh (EPHA7): 7%
- %Inh (EPHA8): 20%
- %Inh (EPHB1): 4%

SMILES: CS(=O)(=O)CCNCc1nc(-c2ccc3ncnc(Nc4ccc(OCc5cccc(F)c5)c(Cl)c4)c3c2)cs1.Cl [GW583340]
- %Inh (EIF2AK1): 0%
- %Inh (EPHA1): 5%
- %Inh (EPHA2): 0%
- %Inh (EPHA3): 13%
- %Inh (EPHA4): 0%
- %Inh (EPHA5): 0%
- %Inh (EPHA6): 0%
- %Inh (EPHA7): 0%
- %Inh (EPHA8): 0%
- %Inh (EPHB1): 1%

SMILES: CC(C)(C)c1ccc(-n2cnc3c(N)ncnc32)cc1 [SKF-97263]
- %Inh (EIF2AK1): 0%
- %Inh (EPHA1): 14%
- %Inh (EPHA2): 23%
- %Inh (EPHA3): 0%
- %Inh (EPHA4): 27%
- %Inh (EPHA5): 0%
- %Inh (EPHA6): 28%
- %Inh (EPHA7): 8%
- %Inh (EPHA8): 16%
- %Inh (EPHB1): 3%

SMILES: CCC(CC)(CC)n1cnc2c(N)ncnc21 [SKF-97620]
- %Inh (EIF2AK1): 30%
- %Inh (EPHA1): 0%
- %Inh (EPHA2): 100%
- %Inh (EPHA3): 11%
- %Inh (EPHA4): 15%
- %Inh (EPHA5): 0%
- %Inh (EPHA6): 16%
- %Inh (EPHA7): 22%
- %Inh (EPHA8): 23%
- %Inh (EPHB1): 9%

SMILES: Clc1cccc(-c2nc(Nc3ccncc3)c3ccccc3n2)c1 [GW873004]
- %Inh (EIF2AK1): 0%
- %Inh (EPHA1): 100%
- %Inh (EPHA2): 38%
- %Inh (EPHA3): 0%
- %Inh (EPHA4): 5%
- %Inh (EPHA5): 0%
- %Inh (EPHA6): 0%
- %Inh (EPHA7): 15%
- %Inh (EPHA8): 18%
- %Inh (EPHB1): 19%

SMILES: CS(=O)(=O)CCNCc1ccc(-c2ccc3ncnc(Nc4ccc(OCc5ccccc5)c(Cl)c4)c3c2)o1.Cl [GW574783]
- %Inh (EIF2AK1): 0%
- %Inh (EPHA1): 3%
- %Inh (EPHA2): 1%
- %Inh (EPHA3): 0%
- %Inh (EPHA4): 13%
- %Inh (EPHA5): 0%
- %Inh (EPHA6): 15%
- %Inh (EPHA7): 0%
- %Inh (EPHA8): 8%
- %Inh (EPHB1): 3%

SMILES: Cn1ccc2ncnc(Nc3ccc(Oc4cccc(Cl)c4)c(Cl)c3)c21
- %Inh (EIF2AK1): 0%
- %Inh (EPHA1): 0%
- %Inh (EPHA2): 5%
- %Inh (EPHA3): 13%
- %Inh (EPHA4): 0%
- %Inh (EPHA5): 21%
- %Inh (EPHA6): 21%
- %Inh (EPHA7): 94.1%
- %Inh (EPHA8): 86%
- %Inh (EPHB1): 15%

SMILES: CC(C)(C)OC(=O)NC1CCCN(c2cc(-c3ccc4c(N)n[nH]c4c3)nc(N)n2)C1 (centres unmarked) [GSK2286096]
- %Inh (EIF2AK1): 4%
- %Inh (EPHA1): 8%
- %Inh (EPHA2): 11%
- %Inh (EPHA3): 0%
- %Inh (EPHA4): 14%
- %Inh (EPHA5): 0%
- %Inh (EPHA6): 9%
- %Inh (EPHA7): 0%
- %Inh (EPHA8): 6%
- %Inh (EPHB1): 10%

SMILES: C[C@@H]1CCN(C(=O)CO)C[C@@H]1N(C)c1ncnc2[nH]ccc12
- %Inh (EIF2AK1): 5%
- %Inh (EPHA1): 8%
- %Inh (EPHA2): 0%
- %Inh (EPHA3): 0%
- %Inh (EPHA4): 0%
- %Inh (EPHA5): 2%
- %Inh (EPHA6): 0%
- %Inh (EPHA7): 0%
- %Inh (EPHA8): 0%
- %Inh (EPHB1): 9%
